{"source": "PubChem BioAssay (Tox21)", "note": "Results filed as inconclusive are left out. Active and inactive are the calls of the source. Calls follow the shape of the dose curve; as a rule, active = well fitted cell-killing curve with a large enough effect in the repeat runs; inconclusive = weak or mixed curves, or effect the other way; inactive = flat fitted curve, though single readings scatter."}
{"assay": "qHTS RealTime-Glo MT Cell Viability Assay in HEK293 cells - 0 hour (AID 1224880); also: top concentration of the series differs between compounds; nearly all actives have a fitted effect of over 45% in size", "conditions": "RealTime-Glo luminescence; series mostly up to 76.8 µM", "description": "U.S. Tox21 Program National Center for Advancing Translational Sciences [NCATS] NIH Chemical Genomics Center [NCGC] U.S. Environmental Protection Agency [EPA] National Institutes of Environmental Health Sciences [NIEHS] National Toxicology Program [NTP] U.S. Food and Drug Administration [FDA] Tox21 Assay Overview: Measure of cell viability is critical in the cell-base assay. Analysis of cell viability is necessary for the characterization of cell responses to cytotoxic drugs and environmental stress. A RealTime-Glo MT Cell Viability Assay to monitor cell viability in real time of continues cell culture during 40 hours of compound treatment was used to screen Tox21 10K library compounds in Hek293 cells. The RealTime-Glo MT Cell Viability Assay is a nonlytic, homogeneous, bioluminescent method to measure cell viability in real time using a simple, plate-based method. The assay involves adding NanoLuc luciferase and a cell-permeant prosubstrate to cells in culture. Viable cells reduce the proprietary prosubstrate to generate a substrate for NanoLuc luciferase. This substrate diffuses from cells into the surrounding culture medium, where it is rapidly used by the NanoLuc Enzyme to produce a luminescent signal. The signal correlates with the number of viable cells, making the assay well suited for cytotoxicity studies.\nTox21 Assay Protocol Summary: The mixture of Hek293 cell suspension and reagents were dispensed at 600cells/6 ul/well in 1536-well tissue culture treated black solid bottom plates using a Multidrop dispenser. After the assay plates were incubated at a 37 C/5% CO2 incubator for 5 hours, 23 nL of compounds dissolved in DMSO, positive and negative controls was transferred to the assay plate by a pintool work station. The plates were incubated at 37 C for 40 hours. The luminescence intensity were measured at 0h, 8h, 16h, 24h, 32h and 40h time points using ViewLux plate reader during compound treatment."}
{"smiles": "CCNc1nc(NC(C)C)nc(SC)n1", "outcome": "inactive"}
{"smiles": "c1ccc2c(c1)oc1ccccc12", "outcome": "inactive"}
{"smiles": "O=C(NC(=O)c1c(F)cccc1F)Nc1cc(Cl)c(OC(F)(F)C(F)C(F)(F)F)cc1Cl", "note": "(stereo not given)", "outcome": "inactive"}
{"smiles": "Cc1cc(Cl)ccc1O", "outcome": "inactive"}
{"smiles": "Cc1ccc([N+](=O)[O-])cc1C", "outcome": "inactive"}
{"smiles": "CCCCOC(=O)c1ccccc1C(=O)OCCCC", "outcome": "inactive"}
{"smiles": "CCN(CC)c1ccccc1", "outcome": "inactive"}
{"smiles": "OCCN(CCO)CCO", "outcome": "inactive"}
{"smiles": "CN1C(=O)CN=C(c2ccccc2)c2cc(Cl)ccc21", "outcome": "inactive"}
{"smiles": "COC(=O)NS(=O)(=O)c1ccc(N)cc1", "outcome": "inactive"}
{"smiles": "CCCCCCCCCl", "outcome": "inactive"}
{"smiles": "CC(C)OC(=O)Nc1cccc(Cl)c1", "outcome": "inactive"}
{"smiles": "O=c1[nH]c(=O)[nH]c(=O)[nH]1", "outcome": "inactive"}
{"smiles": "CC(C)OC(=O)Nc1ccccc1", "outcome": "inactive"}
{"smiles": "ClCc1cccnc1", "outcome": "inactive"}
{"smiles": "c1cc2c3c(cccc3c1)CC2", "outcome": "inactive"}
{"smiles": "CN(C)CCO", "outcome": "inactive"}
{"smiles": "COC(=O)c1ccccc1N", "outcome": "inactive"}
{"smiles": "Nc1ccc(Oc2ccc(N)cc2)cc1", "outcome": "inactive"}
{"smiles": "C#CCN(C)[C@H](C)Cc1ccccc1", "outcome": "inactive"}
{"smiles": "COP(N)(=O)SC", "note": "(stereo not given)", "outcome": "inactive"}
{"smiles": "CC(C)NC(=O)N1CC(=O)N(c2cc(Cl)cc(Cl)c2)C1=O", "outcome": "inactive"}
{"smiles": "CON(C)C(=O)Nc1ccc(Cl)c(Cl)c1", "outcome": "inactive"}
{"smiles": "Cc1ccccc1O", "outcome": "inactive"}
{"smiles": "O=C1CCCN1", "outcome": "inactive"}
{"smiles": "CCc1cccc(C)c1N(C(=O)CCl)C(C)COC", "note": "(stereo not given)", "outcome": "inactive"}
{"smiles": "COCCl", "outcome": "inactive"}
{"smiles": "C[C@]12CC[C@H]3[C@@H](CC[C@@]45O[C@@H]4C(O)=C(C#N)C[C@]35C)[C@@H]1CC[C@@H]2O", "outcome": "inactive"}
{"smiles": "CCCCCOC(=O)c1ccccc1C(=O)OCCCCC", "outcome": "inactive"}
{"smiles": "CCCN(CCC)N=O", "outcome": "inactive"}
{"smiles": "CN(N=O)c1ccccc1", "outcome": "inactive"}
{"smiles": "CCCCCCCCCCCC#N", "outcome": "inactive"}
{"smiles": "CC(C)(C)OOC(=O)c1ccccc1", "outcome": "inactive"}
{"smiles": "CCNc1nc(NC(C)(C)C)nc(SC)n1", "outcome": "inactive"}
{"smiles": "CC(Oc1ccc(Cl)cc1Cl)C(=O)O", "note": "(stereo not given)", "outcome": "inactive"}
{"smiles": "CC(C)N1C(=O)c2ccccc2NS1(=O)=O", "outcome": "inactive"}
{"smiles": "Clc1cccc(Cl)c1Cl", "outcome": "inactive"}
{"smiles": "BrCCBr", "outcome": "inactive"}
{"smiles": "CCC[N+](=O)[O-]", "outcome": "inactive"}
{"smiles": "O=c1ccc(=O)[nH][nH]1", "outcome": "inactive"}
